# Data as given in the supplement of paper PMC4466140.
# How the values were obtained:
# Assay in all cases: SPOT peptide array binding signal intensity (averaged, normalized) (arbitrary units (background-subtracted, floor 0; scale differs between SH3 domains)); higher = stronger binding of the SH3 domain to the peptide
# CaNbp2 = molecular target: CaNbp2
# In short: (§1)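 Spot intensities were captured after detection with anti-GST antibody, an HRP-linked anti-mouse secondary and luminol, and quantified with Genespotter. The probes were GST-fused SH3 domains from four yeast species, produced in E. coli BL21(DE3), purified on glutathione Sepharose and incubated at 10 μg/ml overnight at 4°C on cellulose-bound synthetic 15-mer peptides with cysteines replaced by serines. Binding signal is the normalized, background-subtracted spot intensity averaged over replicates, and its arbitrary units differ between domains.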
# CaRvs167 = molecular target: CaRvs167
# In short: as §1
# CaRvs167-3 = molecular target: CaRvs167-3
# In short: as §1
# CaSho1 = molecular target: CaSho1
# In short: as §1
# CaSla1-D1-D2 = molecular target: CaSla1-D1-D2
# In short: as §1
# CaSla1-D3 = molecular target: CaSla1-D3
# In short: as §1
# ScAbp1 = molecular target: ScAbp1
# In short: as §1
# ScBbc1 = molecular target: ScBbc1
# In short: as §1
# ScBem1-D1 = molecular target: ScBem1-D1
# In short: as §1
# ScBzz1-D1 = molecular target: ScBzz1-D1
# In short: as §1
# ScBzz1-D2 = molecular target: ScBzz1-D2
# In short: as §1
# ScCyk3 = molecular target: ScCyk3
# In short: as §1
# ScFus1 = molecular target: ScFus1
# In short: as §1
# ScHof1 = molecular target: ScHof1
# In short: as §1
# ScHse1 = molecular target: ScHse1
# In short: as §1
# ScLsb1 = molecular target: ScLsb1
# In short: as §1
# ScLsb2 = molecular target: ScLsb2
# In short: as §1
# ScLsb3 = molecular target: ScLsb3
# In short: as §1
# ScLsb4 = molecular target: ScLsb4
# In short: as §1
# ScMyo3 = molecular target: ScMyo3
# In short: as §1
# ScMyo5 = molecular target: ScMyo5
# In short: as §1
# ScNbp2 = molecular target: ScNbp2
# In short: as §1
# ScPex13 = molecular target: ScPex13
# In short: as §1
# ScRvs167 = molecular target: ScRvs167
# In short: as §1
# ScSho1 = molecular target: ScSho1
# In short: as §1
# ScSla1-D1-D2 = molecular target: ScSla1-D1-D2
# In short: as §1
# ScSla1-D3 = molecular target: ScSla1-D3
# In short: as §1
# SpAbp1-D1 = molecular target: SpAbp1-D1
# In short: as §1
# SpBbc1 = molecular target: SpBbc1
# In short: as §1
# SpBzz1-D1 = molecular target: SpBzz1-D1
# In short: as §1
# SpBzz1-D2 = molecular target: SpBzz1-D2
# In short: as §1
# SpCyk3 = molecular target: SpCyk3
# In short: as §1
# SpHof1 = molecular target: SpHof1
# In short: as §1
# SpHof1-2 = molecular target: SpHof1-2
# In short: as §1
# SpHof1-3 = molecular target: SpHof1-3
# In short: as §1
# SpHse1 = molecular target: SpHse1
# In short: as §1
# SpLsb1 = molecular target: SpLsb1
# In short: as §1
# SpLsb4 = molecular target: SpLsb4
# In short: as §1
# SpMyo1 = molecular target: SpMyo1
# In short: as §1
# SpNbp2 = molecular target: SpNbp2
# In short: as §1
# SpPex13 = molecular target: SpPex13
# In short: as §1
# SpRvs167 = molecular target: SpRvs167
# In short: as §1
# SpSla1-D1-D2 = molecular target: SpSla1-D1-D2
# In short: as §1
# SpSla1-D3 = molecular target: SpSla1-D3
# In short: as §1
# AgAbp1 = molecular target: AgAbp1
# In short: as §1
# AgBbc1 = molecular target: AgBbc1
# In short: as §1
# AgBem1-D1 = molecular target: AgBem1-D1
# In short: as §1
# AgBzz1-D1 = molecular target: AgBzz1-D1
# In short: as §1
# AgBzz1-D2 = molecular target: AgBzz1-D2
# In short: as §1
# AgCyk3 = molecular target: AgCyk3
# In short: as §1
# AgFus1 = molecular target: AgFus1
# In short: as §1
# AgHof1 = molecular target: AgHof1
# In short: as §1
# AgHse1 = molecular target: AgHse1
# In short: as §1
# AgLsb1 = molecular target: AgLsb1
# In short: as §1
# AgLsb4 = molecular target: AgLsb4
# In short: as §1
# AgMyo5 = molecular target: AgMyo5
# In short: as §1
# AgNbp2 = molecular target: AgNbp2
# In short: as §1
# AgRvs167 = molecular target: AgRvs167
# In short: as §1
# AgSho1 = molecular target: AgSho1
# In short: as §1
# AgSla1-D1-D2 = molecular target: AgSla1-D1-D2
# In short: as §1
# AgSla1-D3 = molecular target: AgSla1-D3
# In short: as §1
# CaAbp1-D1 = molecular target: CaAbp1-D1
# In short: as §1
# CaAbp1-D2 = molecular target: CaAbp1-D2
# In short: as §1
# CaBbc1 = molecular target: CaBbc1
# In short: as §1
# CaBem1-D1 = molecular target: CaBem1-D1
# In short: as §1
# CaBzz1-D1 = molecular target: CaBzz1-D1
# In short: as §1
# CaBzz1-D2 = molecular target: CaBzz1-D2
# In short: as §1
# CaCyk3 = molecular target: CaCyk3
# In short: as §1
# CaFus1 = molecular target: CaFus1
# In short: as §1
# CaHof1 = molecular target: CaHof1
# In short: as §1
# CaHse1 = molecular target: CaHse1
# In short: as §1
# CaLsb1 = molecular target: CaLsb1
# In short: as §1
# CaLsb4 = molecular target: CaLsb4
# In short: as §1
# CaMyo5 = molecular target: CaMyo5
# In short: as §1
binder,measurement,setting,value
FVLRYYILIPHEQWD,SPOT peptide array binding signal intensity,CaNbp2,595
same,SPOT peptide array binding signal intensity,CaRvs167,216
same,SPOT peptide array binding signal intensity,CaRvs167-3,119
same,SPOT peptide array binding signal intensity,CaSho1,666
same,SPOT peptide array binding signal intensity,CaSla1-D1-D2,≤ 0
same,SPOT peptide array binding signal intensity,CaSla1-D3,163
same,SPOT peptide array binding signal intensity,ScAbp1,≤ 0
same,SPOT peptide array binding signal intensity,ScBbc1,≤ 0
same,SPOT peptide array binding signal intensity,ScBem1-D1,14.5
same,SPOT peptide array binding signal intensity,ScBzz1-D1,14
same,SPOT peptide array binding signal intensity,ScBzz1-D2,28
same,SPOT peptide array binding signal intensity,ScCyk3,35
same,SPOT peptide array binding signal intensity,ScFus1,1310
same,SPOT peptide array binding signal intensity,ScHof1,≤ 0
same,SPOT peptide array binding signal intensity,ScHse1,1060
same,SPOT peptide array binding signal intensity,ScLsb1,≤ 0
same,SPOT peptide array binding signal intensity,ScLsb2,1.5
same,SPOT peptide array binding signal intensity,ScLsb3,67
same,SPOT peptide array binding signal intensity,ScLsb4,5
same,SPOT peptide array binding signal intensity,ScMyo3,1.5
same,SPOT peptide array binding signal intensity,ScMyo5,3
same,SPOT peptide array binding signal intensity,ScNbp2,187
same,SPOT peptide array binding signal intensity,ScPex13,7.5
same,SPOT peptide array binding signal intensity,ScRvs167,9.83
same,SPOT peptide array binding signal intensity,ScSho1,1100
same,SPOT peptide array binding signal intensity,ScSla1-D1-D2,7.5
same,SPOT peptide array binding signal intensity,ScSla1-D3,51
same,SPOT peptide array binding signal intensity,SpAbp1-D1,59.5
same,SPOT peptide array binding signal intensity,SpBbc1,2
same,SPOT peptide array binding signal intensity,SpBzz1-D1,20.5
same,SPOT peptide array binding signal intensity,SpBzz1-D2,3.25
same,SPOT peptide array binding signal intensity,SpCyk3,27.5
same,SPOT peptide array binding signal intensity,SpHof1,79.5
same,SPOT peptide array binding signal intensity,SpHof1-2,32.5
same,SPOT peptide array binding signal intensity,SpHof1-3,554
same,SPOT peptide array binding signal intensity,SpHse1,954
same,SPOT peptide array binding signal intensity,SpLsb1,2.5
same,SPOT peptide array binding signal intensity,SpLsb4,11.5
same,SPOT peptide array binding signal intensity,SpMyo1,13.2
same,SPOT peptide array binding signal intensity,SpNbp2,574
same,SPOT peptide array binding signal intensity,SpPex13,47.5
same,SPOT peptide array binding signal intensity,SpRvs167,10.7
same,SPOT peptide array binding signal intensity,SpSla1-D1-D2,1
same,SPOT peptide array binding signal intensity,SpSla1-D3,9.5
EQEEIAPSLPSRNSI,SPOT peptide array binding signal intensity,AgAbp1,6
same,SPOT peptide array binding signal intensity,AgBbc1,≤ 0
same,SPOT peptide array binding signal intensity,AgBem1-D1,≤ 0
same,SPOT peptide array binding signal intensity,AgBzz1-D1,10.5
same,SPOT peptide array binding signal intensity,AgBzz1-D2,1
same,SPOT peptide array binding signal intensity,AgCyk3,≤ 0
same,SPOT peptide array binding signal intensity,AgFus1,≤ 0
same,SPOT peptide array binding signal intensity,AgHof1,4.25
same,SPOT peptide array binding signal intensity,AgHse1,≤ 0
same,SPOT peptide array binding signal intensity,AgLsb1,17.5
same,SPOT peptide array binding signal intensity,AgLsb4,1050
same,SPOT peptide array binding signal intensity,AgMyo5,≤ 0
same,SPOT peptide array binding signal intensity,AgNbp2,10
same,SPOT peptide array binding signal intensity,AgRvs167,3
same,SPOT peptide array binding signal intensity,AgSho1,≤ 0
same,SPOT peptide array binding signal intensity,AgSla1-D1-D2,≤ 0
same,SPOT peptide array binding signal intensity,AgSla1-D3,≤ 0
same,SPOT peptide array binding signal intensity,CaAbp1-D1,≤ 0
same,SPOT peptide array binding signal intensity,CaAbp1-D2,7.5
same,SPOT peptide array binding signal intensity,CaBbc1,5.5
same,SPOT peptide array binding signal intensity,CaBem1-D1,2
same,SPOT peptide array binding signal intensity,CaBzz1-D1,≤ 0
same,SPOT peptide array binding signal intensity,CaBzz1-D2,≤ 0
same,SPOT peptide array binding signal intensity,CaCyk3,1
same,SPOT peptide array binding signal intensity,CaFus1,22
same,SPOT peptide array binding signal intensity,CaHof1,1
same,SPOT peptide array binding signal intensity,CaHse1,4
same,SPOT peptide array binding signal intensity,CaLsb1,0.5
same,SPOT peptide array binding signal intensity,CaLsb4,5990
same,SPOT peptide array binding signal intensity,CaMyo5,≤ 0
same,SPOT peptide array binding signal intensity,CaNbp2,≤ 0
same,SPOT peptide array binding signal intensity,CaRvs167,43.8
same,SPOT peptide array binding signal intensity,CaRvs167-3,1
same,SPOT peptide array binding signal intensity,CaSho1,≤ 0
same,SPOT peptide array binding signal intensity,CaSla1-D1-D2,≤ 0
same,SPOT peptide array binding signal intensity,CaSla1-D3,≤ 0
same,SPOT peptide array binding signal intensity,ScAbp1,14.5
same,SPOT peptide array binding signal intensity,ScBbc1,≤ 0
same,SPOT peptide array binding signal intensity,ScBem1-D1,≤ 0
same,SPOT peptide array binding signal intensity,ScBzz1-D1,7
same,SPOT peptide array binding signal intensity,ScBzz1-D2,1
same,SPOT peptide array binding signal intensity,ScCyk3,1
same,SPOT peptide array binding signal intensity,ScFus1,1
same,SPOT peptide array binding signal intensity,ScHof1,1.5
same,SPOT peptide array binding signal intensity,ScHse1,7
same,SPOT peptide array binding signal intensity,ScLsb1,127
same,SPOT peptide array binding signal intensity,ScLsb2,8
same,SPOT peptide array binding signal intensity,ScLsb3,4150
same,SPOT peptide array binding signal intensity,ScLsb4,2440
same,SPOT peptide array binding signal intensity,ScMyo3,≤ 0
same,SPOT peptide array binding signal intensity,ScMyo5,≤ 0
same,SPOT peptide array binding signal intensity,ScNbp2,2.5
same,SPOT peptide array binding signal intensity,ScPex13,646
same,SPOT peptide array binding signal intensity,ScRvs167,244
same,SPOT peptide array binding signal intensity,ScSho1,≤ 0
same,SPOT peptide array binding signal intensity,ScSla1-D1-D2,1
same,SPOT peptide array binding signal intensity,ScSla1-D3,1
same,SPOT peptide array binding signal intensity,SpAbp1-D1,1
same,SPOT peptide array binding signal intensity,SpBbc1,2
same,SPOT peptide array binding signal intensity,SpBzz1-D1,≤ 0
